# In PubChem BioAssay AID1044 (The Scripps Research Institute Molecular Screening Center, 2008):
# The whole screen tested about 16,000 compounds, of which about 240 (1.5%) were called active. Rule as the data show it: active = activation above about 80%; inactive = the rest. For the sample, actives were picked, then their nearest neighbours and some compounds at random.
# Molecular target: Sphingosine 1-phosphate receptor 1 (Homo sapiens) (UniProt P21453)
# Experiment: activates the human S1P1 receptor (AID 1044)
# Conditions: S1P1 agonist cell-based reporter assay; at 4.5 µM; hits give high values
# Sphingosine 1-phosphate receptor 1 (Homo sapiens), sequence (P21453 whole entry, looked up): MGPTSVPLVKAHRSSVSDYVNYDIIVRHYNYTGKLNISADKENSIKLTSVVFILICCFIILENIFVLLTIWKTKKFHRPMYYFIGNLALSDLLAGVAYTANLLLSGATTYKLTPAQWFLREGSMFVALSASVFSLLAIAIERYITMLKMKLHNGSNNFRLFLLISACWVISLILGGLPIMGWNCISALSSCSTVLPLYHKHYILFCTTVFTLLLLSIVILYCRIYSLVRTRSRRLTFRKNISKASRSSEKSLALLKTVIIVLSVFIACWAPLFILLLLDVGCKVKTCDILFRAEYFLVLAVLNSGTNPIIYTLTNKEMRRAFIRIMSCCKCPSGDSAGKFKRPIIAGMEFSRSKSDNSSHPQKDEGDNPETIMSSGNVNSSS
row,SMILES,activation
1,O=C(NNC(=S)Nc1ccccc1Cl)c1ccc(OC(F)(F)F)cc1,91.2% (active)
2,O=c1cc(-c2ccccc2)cc(-c2ccccc2)o1,-7.4% (inactive)
3,O=C1OC2(CCCCC2)OC1c1ccccc1 (configuration not stated),-9.78% (inactive)
4,O=C1NC(=O)c2cc([N+](=O)[O-])c(Sc3c(Cl)cccc3Cl)cc21,16.5% (inactive)
5,S=C(SCc1ncon1)N1CCSCC1,-1.22% (inactive)
6,O=C(NCc1ccc(F)cc1F)c1cc(C(F)(F)F)cc(C(F)(F)F)c1,-5.72% (inactive)
7,FC(F)(F)C1=CC=NCCN1,1.36% (inactive)
8,CC(=O)Nc1ccc(F)cc1F,-19.4% (inactive)
9,C/C(=N\NC(N)=S)c1cc2cc(Cl)ccc2o1,7.17% (inactive)
10,CNC(=O)c1ccccc1Sc1ccccc1C(=O)NC,-10.2% (inactive)
11,COCn1nnc2ccccc21,1.03% (inactive)
12,O=[N+]([O-])c1ccc(-c2ccc(I)cc2)cc1,1.05% (inactive)
13,O=C(NCc1cc2ccccc2s1)C1CN(C(c2ccccc2)c2ccccc2)C1,-7.79% (inactive)
14,COc1cc(CCN=Cc2ccccc2O)c([N+](=O)[O-])cc1OC,-11.4% (inactive)
15,OC(COc1ccc(F)cc1)(c1ccccc1)c1ccccc1,-25.6% (inactive)
16,N#CC(C#N)=CNc1c(F)cccc1Cl,48.9% (inactive)
17,COc1ccc(C2CC(c3cccs3)=Nc3ccccc3S2)c(Cl)c1OC (configuration not stated),1.73% (inactive)
18,CCOC(=O)C(NC(=O)Nc1ccccc1)(Nc1ccccc1OC)C(F)(F)F (configuration not stated),5.29% (inactive)
19,O=C(CSc1ccc(Cl)cc1)NCCSCc1ccco1,3.06% (inactive)
20,Cc1c(C(=O)Nc2ccccc2)sc2cc(C(C)(C)C)sc12,23.4% (inactive)
21,O=C(Nc1ccc(OCc2ccccc2)cc1)OCC1CN(Cc2ccccc2)CCO1 (configuration not stated),43.9% (inactive)
22,CC(C)S(=O)(=O)/C(C#N)=C/c1ccccc1OC(F)(F)F,-23.8% (inactive)
23,Cc1oc(-c2ccc(Cl)cc2)cc1C(=O)N1CCOCC1,6.2% (inactive)
24,COC(=O)c1sccc1NC(=S)Nc1ccc(C)cc1,-27.1% (inactive)
25,CC(C)NC(=O)NNc1c(Cl)cncc1Cl,8.17% (inactive)
26,COC(=O)c1cc(C(N)=O)c(SC)s1,-10.8% (inactive)

row,SMILES,activation
1,O=C(O)CC(CC(=O)O)c1ccc(C(F)(F)F)cc1,0.91% (inactive)
2,O=c1c2c(nc3nc[nH]n13)CCC2,1.21% (inactive)
3,CN(NC(=O)c1ccc(Cl)s1)c1cnn(-c2cc(Cl)cc(Cl)c2)c(=O)c1Cl,7.36% (inactive)
4,Cn1cccc1CNC(=O)c1cc(F)cc2c1OCOC2,21.1% (inactive)
5,CSc1nc(N)n(-c2ccccc2)n1,5.77% (inactive)
6,O=C(NCc1cccnc1)c1cnc2ccccc2n1,-2.22% (inactive)
7,Cc1cc2nc(C)c(C)nc2cc1C,-24.7% (inactive)
8,CCOC(=O)c1c(N/N=C\c2ccccc2O)n[nH]c1C,-16.7% (inactive)
9,CCOC(=O)c1c(NS(=O)(=O)c2cccc3nsnc23)sc(C)c1C,117% (active)
10,O=C1c2ccccc2C(=O)N1CCCN1CCN(Cc2c(F)cccc2Cl)CC1,-0.27% (inactive)
11,O=S(=O)(O)c1ncccn1,3.74% (inactive)
12,O=c1oc2ccc(Cl)cc2cc1-c1ccc([N+](=O)[O-])cc1,-9.38% (inactive)
13,CCO/N=C\c1nn(S(C)(=O)=O)cc1Br,-3.43% (inactive)
14,CCOC(=O)C(NC(=O)c1ccco1)(Nc1cc(C)ccn1)C(F)(F)F (configuration not stated),-12.4% (inactive)
15,C/C(=N\NC(=S)Nc1cccc(F)c1)c1ccco1,-19.7% (inactive)
16,c1ccc2c(c1)NC(C1Nc3ccccc3O1)O2 (configuration not stated),-3.26% (inactive)
17,Nc1[nH]c(=O)nc2nc[nH]c12,-5.12% (inactive)
18,Cc1c(-c2cnc(NC(=O)c3ccccc3)s2)sc2ccc(Cl)cc12,7.33% (inactive)
19,Cc1cc(C)n(/N=c2\sc(-c3ccccc3)cn2C2CC3C=CC2C3)c(=O)c1C#N (configuration not stated),-8.12% (inactive)
20,CC(C)(C)OC(=O)n1ccc2cc(Br)ccc21,111% (active)
21,O=C1COCC(=O)N1c1ccc2c(c1)OCO2,-5.13% (inactive)
22,O=C(O)CC(CC(=O)Oc1ccccc1N1CCCCC1)c1ccccc1 (configuration not stated),-2.68% (inactive)
23,O=C(Nc1ccc(F)cc1OC(F)(F)F)N1CCC(O)CC1,-2.84% (inactive)
24,N#Cc1ccc(OS(=O)(=O)c2cc(C(F)(F)F)cc(C(F)(F)F)c2)cc1,0.18% (inactive)
25,CCOC(=O)c1cc(C)nc(Sc2ccccc2NC(=O)Nc2ccc(Cl)cc2)c1C#N,-5.59% (inactive)
26,CN(C)/C=C/C(=O)c1cc(C(C)(C)C)cc(C(C)(C)C)c1O,19.8% (inactive)
